The nature of experiment [1]: qHTS assay to identify small molecule antagonists of the vitamin D receptor (VDR) signaling pathway - cell viability counter screen (AID 743225). Note: nearly all actives have a fitted effect of over 50% in size. An outline of the steps:
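Luminescent cell viability (CellTiter-Glo) in VDR-bla HEK 293T cells after 16 h compound exposure at 37C in the presence of 3 nM final 1-alpha,25-dihydroxy vitamin D3.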
Background: qHTS replaces the single test concentration by a dilution series.

Experiment [2] can be described thus: qHTS assay to identify small molecule agonists of the NFkB signaling pathway (AID 1159509; active = well fitted curve in the direction sought with a large enough effect in the signal ratio in the repeat runs, not every such curve was filed as active; the % refers to the signal ratio; note: series mostly up to about 61 µM). An outline of the steps:
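NFkB-bla ME-180 cells with a beta-lactamase reporter under an NF-kB response element were plated overnight, treated with compounds in DMSO for 5 hr at 37 C, then loaded with FRET substrate for 1.5 hr at room temperature.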

A short description of experiment [3]: qHTS assay to identify small molecule agonists of the NFkB signaling pathway - cell viability counter screen (AID 1159515; calls by dose curve; note: series mostly up to about 61 µM; nearly all actives have a fitted effect of over 55% in size). An outline of the steps: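 5 hr compound treatment of NFkB-bla ME-180 cells (2,000/well, seeded overnight beforehand), followed by reporter substrate for 1.5 hr. CellTiter-Glo added afterward; luminescence after 30 min RT.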
A short description of experiment [4]: qHTS assay to identify small molecule agonists of the endoplasmic reticulum stress response signaling pathway (AID 1159516; active = well fitted activation curve with a large enough effect in the signal ratio in the repeat runs, not every such curve was filed as active; the % refers to the signal ratio). An outline of the steps: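 Reporter HeLa cells (ESRE-beta-lactamase) underwent 5 hr compound incubation at 37 C and 5% CO2 in quantitative HTS format. Detection followed 2 hr of FRET substrate loading at room temperature.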
The nature of experiment [5]: qHTS assay to identify small molecule antagonists of the retinoid-related orphan receptor gamma (ROR-gamma) signaling pathway - cell viability counter screen (AID 1159520). Note: nearly all actives have a fitted effect of over 50% in size. A digest of the protocol: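 Tet-on ROR gamma CHO cells were given compounds for 2 hr, then doxycycline hyclate at 1 uM final, and incubated 16 hr at 37 C. Viability was measured as ATP content by CellTiter-Glo luminescence.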

Experiment [6] concerns the target Nuclear receptor ROR-gamma (Homo sapiens) (UniProt P51449). In words: qHTS assay to identify small molecule antagonists of the retinoid-related orphan receptor gamma (ROR-gamma) signaling pathway (AID 1159521;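 note: CHO cells with doxycycline inducible ROR-gamma driving an RORE luciferase reporter; top concentration of the series differs between compounds; nearly all actives have a fitted effect of over 50% in size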). A digest of the protocol: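 CHO cells expressing RORγ under a TET-on promoter, luciferase under RORE control. Dox 1 uM final, 16 h; compounds added 2 h prior. Luminescence decrease measured.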

Experiment [7] can be described thus: qHTS assay to identify small molecule agonists of the AP-1 signaling pathway - cell viability counter screen (AID 1159525; calls by dose curve; note: nearly all actives have a fitted effect of over 55% in size). A digest of the protocol: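 AP-1-bla ME-180 cells in Opti-MEM with 0.5% dialyzed FBS, compound exposure 5 h at 37 C in 15-point titration. Viability read in the same wells as ATP content by CellTiter-Glo luminescence, normalised to tetra-n-octylammonium bromide and DMSO controls.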

Experiment [8] is described as follows: qHTS assay to identify small molecule agonists of the AP-1 signaling pathway (AID 1159526; calls by dose curve).
Experiment [9] can be described thus: qHTS assay to identify small molecule agonists of the RXR signaling pathway - cell viability counter screen (AID 1159529).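 Note: HEK 293T cells carrying an RXR-alpha UAS beta-lactamase reporter; series mostly up to about 77 µM; nearly all actives have a fitted effect of over 50% in size.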 An outline of the steps:
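Same-well viability check after the LiveBLAzer FRET read: CellTiter-Glo added, luminescence measured after 30 min at room temperature. Reporter HEK 293T cells had been treated with compounds for 16 hr following a 5 hr preincubation.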

Experiment [10] can be described thus: qHTS assay to identify small molecule antagonists of the retinoid acid receptor (RAR) signaling pathway - cell viability counter screen (AID 1159551). Note: nearly all actives have a fitted effect of over 35% in size. An outline of the steps:
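Seed C3RL4 cells; next day add compound, then retinol to 1 uM final; incubate 6 h at 37 C; add CellTiter-Glo; read luminescence after 30 min at RT.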

Experiment [11] can be described thus: qHTS assay to identify small molecule antagonists of the retinoic acid receptor (RAR) signaling pathway (AID 1159552; note: nearly all actives have a fitted effect of over 50% in size). A digest of the protocol: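 Readout: luciferase luminescence, 30 min post-reagent at RT. Setup: C3RL4 RARE reporter cells, compounds plus retinol 1 uM final, 6 hr incubation at 37 C and 5% CO2.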
The nature of experiment [12]: qHTS assay to identify small molecule agonists of the vitamin D receptor (VDR) signaling pathway - cell viability counter screen (AID 743224). A digest of the protocol: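 Here cell health was gauged by luminescent ATP detection (CellTiter-Glo, 30 min RT) in VDR-bla cells that had been incubated with test compounds for 16 h at 37C and 5% CO2.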
The target of experiment [13] is Retinoic acid receptor RXR-alpha (Homo sapiens) (UniProt P19793). The experiment in a line: qHTS assay to identify small molecule agonists of the RXR signaling pathway (AID 1159527; calls by dose curve; note: nearly all actives have a fitted effect of over 35% in size; note: potency is the fitted concentration of half-maximal effect). An outline of the steps:
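Beta-lactamase reporter assay, agonist format. Engineered HEK 293T line, charcoal-stripped FBS at 2%, overnight (16 hr) exposure, fluorescence at 460 and 530 nm after 405 nm excitation.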

Experiment [14] is described as follows: qHTS assay to identify small molecule agonists of the retinoic acid receptor (RAR) signaling pathway (AID 1159553). Note: potency is the fitted concentration of half-maximal effect. A digest of the protocol:
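Activation of retinol signaling was monitored via a RARE luciferase reporter in C3RL4 cells. After 6 hr compound treatment at 37 C, detection reagent was added for 30 min at room temperature before luminescence reading.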

Results filed as inconclusive are left out. Calls of active or inactive are those of the source. Unless noted, calls come from the whole dose curve; as a rule, active = well fitted curve in the direction sought with a large enough effect in the repeat runs; inconclusive = weak or mixed curves; inactive = no such curve, though single readings can be large; an effect the other way counts as inactive or inconclusive.

The text below walks through data of PubChem BioAssay (Tox21).

Sequence of Retinoic acid receptor RXR-alpha (Homo sapiens) (P19793 whole entry, looked up): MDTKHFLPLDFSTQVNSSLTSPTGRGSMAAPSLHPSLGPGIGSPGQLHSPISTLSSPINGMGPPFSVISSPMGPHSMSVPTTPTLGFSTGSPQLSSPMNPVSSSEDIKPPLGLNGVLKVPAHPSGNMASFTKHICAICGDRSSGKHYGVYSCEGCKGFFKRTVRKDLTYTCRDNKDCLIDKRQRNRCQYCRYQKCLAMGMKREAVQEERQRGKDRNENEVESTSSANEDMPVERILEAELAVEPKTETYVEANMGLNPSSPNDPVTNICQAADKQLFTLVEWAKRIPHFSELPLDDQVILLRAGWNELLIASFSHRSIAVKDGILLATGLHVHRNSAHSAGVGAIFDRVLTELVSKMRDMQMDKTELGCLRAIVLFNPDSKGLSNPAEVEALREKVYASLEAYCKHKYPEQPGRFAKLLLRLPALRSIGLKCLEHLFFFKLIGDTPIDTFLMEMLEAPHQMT

As to `COC(=O)Nc1nc2ccc(C(=O)C3CC3)cc2[nH]1`, the Potency result in experiment [1], in experiment [3], in experiment [4], in experiment [5], in experiment [6] and in experiment [7] was “inactive” in each case. The Potency entry in experiment [9], in [10] and in [11] was “inactive” each time. Further, the result in experiment [2] and in [8] was inactive.
In the case of `CN=C(N)NC(=O)Nc1c(C)cccc1C`, the Potency result in experiment [12], in [1], in experiment [3], in experiment [4], in experiment [5] and in experiment [6] was “inactive” throughout. Also, the Potency entry in experiment [7], in experiment [13] and in experiment [9] was “inactive” throughout. The outcome in experiment [2] and in experiment [8] was inactive.
As to `C=C(C)C(=O)OCCC(F)(F)C(F)(F)C(F)(F)C(F)(F)C(F)(F)C(F)(F)F`, the Potency entry in [12], in [3], in [4], in experiment [5], in experiment [6] and in experiment [7] was “inactive” each time. For the same compound, the Potency result in [13] and in experiment [9] was “inactive” throughout. For the same compound, the compound was classed as inactive in experiment [2] and in [8].
As to `CCCCCCCCCCCC(=O)OCC(O)CO` (centres undefined), the call in [2] and in [8] was inactive. Besides, the Potency result in experiment [3], in experiment [4], in experiment [5], in experiment [6], in experiment [7] and in experiment [10] was “inactive” throughout. The Potency entry in [11] and in experiment [14] was “inactive” each time. In addition, the Potency in [13] was 54.9 µM (active).
As for `O=C(Oc1ccccc1)c1ccc2ccccc2c1O`, the Potency result in [1], in experiment [3], in experiment [4], in experiment [5], in [6] and in experiment [7] was “inactive” in each case. Moreover, the Potency result in [10] and in [11] was “inactive” each time. Further, the compound was called inactive in experiment [2] and in experiment [8]. Further, the Potency in experiment [14] was 0.864 µM (active).
As to `O=CNNC=O`, the Potency result in experiment [1], in experiment [3], in experiment [4], in experiment [5], in experiment [6] and in experiment [7] was “inactive” throughout. In addition, the Potency entry in [13] and in experiment [9] was “inactive” throughout. In addition, the call in [2] and in [8] was inactive.
Consider `Cc1ccc2c(c1)CCCN2`, for which the Potency entry in experiment [12], in [1], in [3], in experiment [4], in [5] and in experiment [6] was “inactive” in each case. Also, the Potency result in experiment [7], in [13], in experiment [9], in experiment [11] and in experiment [14] was “inactive” throughout. Further, the compound was classed as inactive in experiment [2] and in experiment [8].
Consider `CC(C)C1CCC(C(=O)N[C@H](Cc2ccccc2)C(=O)O)CC1` (some centres undefined), for which the Potency result in [12], in experiment [1], in [3], in experiment [4], in experiment [5] and in experiment [6] was “inactive” throughout. Further, the Potency entry in [7], in [13], in experiment [9], in experiment [11] and in experiment [14] was “inactive” each time. Moreover, the compound was classed as inactive in [2] and in [8].
As for `CC1=C2[C@@H]([C@H](C)CC[C@H]2/C=C(\C)C(=O)O)[C@H](O)C1`, the Potency entry in experiment [12], in [1], in experiment [3], in experiment [4], in experiment [5] and in experiment [6] was “inactive” throughout. Also, the Potency entry in experiment [7], in [9] and in experiment [10] was “inactive” in each case. Besides, the call in experiment [2] and in experiment [8] was inactive.
Consider `CCC1CCC(CCC(=O)O)C1` (centres undefined), for which the Potency result in experiment [12], in experiment [3], in [4], in [5], in [6] and in experiment [7] was “inactive” throughout. Moreover, the Potency result in [9] and in experiment [11] was “inactive” in each case. The call in [2] and in experiment [8] was inactive.
Regarding `CCCCCCC(O)CCCCCCCCCCC(=O)OC` (centres undefined), the Potency entry in [12], in [1], in experiment [3], in experiment [4], in experiment [5] and in experiment [6] was “inactive” in each case. Besides, the Potency result in [7], in experiment [13], in experiment [9], in experiment [10], in experiment [11] and in [14] was “inactive” throughout. Also, the compound was called inactive in [2].
